The nature of assay [1]: qHTS Assay for Agonists of the Thyroid Stimulating Hormone Receptor. To be noted: HEK293-CNG-TSHR cells, membrane potential dye, cAMP; measured here: parental cells max response. In a few lines: (§1)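 cAMP rise detected as CNG-channel membrane depolarization by fluorescent dye (emission 590 nm), 30 min after compound, following 60 min dye loading containing 100 uM RO 20-1724 at room temperature. Cells: TSHR/CNG HEK 293, with parental CNG HEK 293 as control.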
For orientation: qHTS replaces the single test concentration by a dilution series.

For assay [2], the target named is Thyrotropin receptor (Homo sapiens) (UniProt P16473). The assay is described as above. The note with it: HEK293-CNG-TSHR cells (CNG channel as cAMP sensor), membrane potential dye, cAMP; series mostly up to 57.1 µM. In a few lines:
as §1

Out of some 73,000 compounds screened, about 350 (0.48%) were called active. Not shown: some 17% with an inconclusive outcome. The call rests on the fitted dose curve; in most records, active means well fitted activation curve with a large enough effect in the main read-out, with a control signal flat (not every such curve was filed as active); inconclusive means small, poorly fitted or top-dose-only effect, or a change in a side signal; inactive means no such curve, though single readings can be large or run the other way; reference of the percent scale not stated here. The list comes from a sample in which actives are over-represented; it also holds similar structures and randomly drawn compounds.
Potency means the concentration at half of the fitted maximal effect.

Thyrotropin receptor (Homo sapiens), sequence (P16473 whole entry, looked up): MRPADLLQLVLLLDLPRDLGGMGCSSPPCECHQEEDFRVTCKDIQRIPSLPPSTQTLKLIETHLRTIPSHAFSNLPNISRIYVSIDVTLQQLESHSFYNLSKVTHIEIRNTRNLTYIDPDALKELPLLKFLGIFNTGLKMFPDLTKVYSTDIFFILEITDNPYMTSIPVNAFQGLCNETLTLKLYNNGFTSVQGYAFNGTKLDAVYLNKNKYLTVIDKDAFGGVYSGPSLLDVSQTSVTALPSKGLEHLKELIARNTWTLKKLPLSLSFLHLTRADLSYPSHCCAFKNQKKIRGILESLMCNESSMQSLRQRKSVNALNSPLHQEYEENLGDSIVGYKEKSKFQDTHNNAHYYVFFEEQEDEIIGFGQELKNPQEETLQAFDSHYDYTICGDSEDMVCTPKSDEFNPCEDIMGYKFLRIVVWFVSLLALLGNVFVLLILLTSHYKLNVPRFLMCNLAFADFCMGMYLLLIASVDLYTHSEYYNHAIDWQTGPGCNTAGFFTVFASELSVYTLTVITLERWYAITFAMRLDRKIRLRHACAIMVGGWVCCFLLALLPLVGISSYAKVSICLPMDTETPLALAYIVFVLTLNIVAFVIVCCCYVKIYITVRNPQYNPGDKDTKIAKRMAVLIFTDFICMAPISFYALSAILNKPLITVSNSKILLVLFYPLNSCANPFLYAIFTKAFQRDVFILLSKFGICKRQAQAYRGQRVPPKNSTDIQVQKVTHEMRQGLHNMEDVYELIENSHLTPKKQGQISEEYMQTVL

For the compound `O=C(CC1(O)C(=O)N(CN2CCOCC2)c2ccccc21)c1ccccc1` (stereo not drawn), in assay [1], the activation was 1.28%. Also, the Potency result in assay [2] was “inactive”.

For `CSc1ccc(Cl)c(C(=O)OCC(=O)N2CC(C)OC(C)C2)c1` (stereo not drawn), in assay [1], the activation is 6.62%. The Potency entry in assay [2] is “inactive”.

For `O=C(COc1cccc(-n2cnnn2)c1)NCCC1=CCCCC1`, the activation in assay [1] was -0.416%. Moreover, the Potency entry in assay [2] is “inactive”.

For the compound `O=C(CCn1c(=O)oc2ccccc21)Nc1ccon1`, the activation in assay [1] was 5.04%. Besides, in assay [2], the Potency result was “inactive”.

As to `Cc1c2c(nc3ccccc13)-c1cccc(=O)n1C2`, in assay [1], the activation is -3.79%. The Potency entry in assay [2] was “inactive”.

Consider `N#Cc1cccc(CSc2nnc(CCCO)n2-c2ccccc2)c1`, for which the activation in assay [1] was found to be -1.39%. In addition, the Potency entry in assay [2] is “inactive”.

Take `CC(C)c1ccc2c([Si](C)(C)C)c3c(nc2c1)-c1cccc(=O)n1C3`: the activation in assay [1] turned out to be 2.88%. Further, the Potency entry in assay [2] is “inactive”.

As for `CCOc1cc(/C=N/O)cc(Br)c1OC`, the values for the activation in assay [1] and in assay [2] were 15% and 4.51% [at 11.4 µM] (inactive), respectively.

Take `CN1CCN(c2ncc3nc(-c4ccc(Cl)cc4)c(=O)n(-c4ccccc4)c3n2)CC1`: the activation in assay [1] worked out at -23%. Further, the Potency result in assay [2] is “inactive”.

With `C=CCOC(=O)C(C(C)=O)C(NC(=O)OC)c1ccccc1` (stereo not drawn), the activation is 4.24% in assay [1] and -0.17% [at 11.4 µM] (inactive) in assay [2].

Turning to `COCc1cc(C)nc(Nc2cc(C)ccc2C)c1C#N`, the activation in assay [1] was determined as 18.4%. Besides, the Potency entry in assay [2] was “inactive”.

With `COc1ccc(-c2nc(-c3ccccc3)no2)c(OC)c1`, in assay [1], the activation was 7.25%. Moreover, in assay [2], the Potency result is “inactive”.

For `O=C(Nc1ncccn1)c1cccs1`, the activation in assay [1] came out at 2.1%. In addition, in assay [2], the Potency result was “inactive”.

Regarding `CCc1cc(=O)oc2cc(C)cc(OC(C)C(=O)O)c12` (stereo not drawn), the activation in assay [1] came to 10.3%. Moreover, in assay [2], the Potency entry is “inactive”.

With `Cn1c(=O)n2n(c1=O)[C@H]1[C@H](O)[C@H]3O[C@H]3C(=O)[C@H]1CC2`, the activation was 0.42% in assay [1] and -7.07% [at 11.4 µM] (inactive) in assay [2].

Turning to `Cc1cc2nc3c(=O)[nH]c(=O)nc-3n(C[C@H](O)[C@H](O)[C@H](O)CO)c2cc1C`, the activation in assay [1] was 35.7%. Also, the Potency result in assay [2] was “inactive”.

`CCOC(=O)c1cnc(-n2nc(C)cc2C)nc1-n1nc(C)cc1C`: the activation in assay [1] stood at 1.88%. Also, the Potency in assay [2] was 3.16 µM (active).

As for `O=C(Cl)c1ccccc1[N+](=O)[O-]`, the activation in assay [1] stood at 27%. In addition, in assay [2], the Potency result is “inactive”.

On to `CCOC(=O)c1cnc2sccn2c1=O`, for which, in assay [1], the activation stood at 5.11%. In assay [2], the Potency entry is “inactive”.

In the case of `COc1ccc(C2SCCN2S(=O)(=O)c2ccccc2)cc1OC` (stereo not drawn), the activation in assay [1] is 15.1%. In addition, the Potency in assay [2] is 31.6 µM (active).

For the compound `Cc1c(S(=O)(=O)O)ccc(N=Nc2c(O)c(C(=O)O)cc3ccccc23)c1Cl`, the results for the activation in assay [1] and in assay [2] were -23.8% and -9.34% [at 11.4 µM] (inactive), respectively.

Turning to `Cc1cc(N=CC2=C(O)CCCC2=O)no1`, in assay [1], the activation is 5.56%. The Potency result in assay [2] was “inactive”.

For the compound `CCOc1ccccc1C1NC(=O)NC(C)=C1C(=O)OCc1ccco1` (stereo not drawn), the activation in assay [1] came to 0.325%. Besides, the Potency entry in assay [2] was “inactive”.

Take `O=C(Cl)c1ccc([N+](=O)[O-])cc1`: in assay [1], the activation worked out at -6.7%. Besides, in assay [2], the Potency result is “inactive”.

For `CCC(C)n1[nH]c(=O)c2c(C)cc(C)nc21` (stereo not drawn), in assay [1], the activation is 14.5%. In addition, the Potency entry in assay [2] is “inactive”.

For `Cc1cccc2c1N(CC(=O)OC(C)C)C(=O)C2=O`, the activation was -9.41% in assay [1] and -2.45% [at 11.4 µM] (inactive) in assay [2].

With `C[C@H]1CC[C@H](C(=O)O)N[C@@H]1c1ccc(C#Cc2ccccc2)cc1`, the activation was 0.689% in assay [1] and 0.128% [at 11.4 µM] (inactive) in assay [2].

For the compound `CC(C)(C)c1ccc(C(=O)NCCC(=O)NCc2ccco2)cc1`, the activation in assay [1] was -0.34%. Besides, in assay [2], the Potency result was “inactive”.

In the case of `COc1ccc(OC)c(NC(=O)CC(Cc2ccccc2OC)C(=O)O)c1` (stereo not drawn), the activation in assay [1] was 9.66%. Besides, the Potency entry in assay [2] was “inactive”.

For `c1ccc2nc(C3=NCCN3)cnc2c1`, the activation in assay [1] turned out to be -2.21%. Further, the Potency entry in assay [2] was “inactive”.

For the compound `Nc1nonc1C(=O)NCCc1ccccc1`, the activation in assay [1] was -2.18%. In assay [2], the Potency entry is “inactive”.

For `O=C1C(c2[nH]c3ccccc3c2O)=Nc2ccccc21`, in assay [1], the activation is -17.9%. Besides, the Potency entry in assay [2] is “inactive”.

In the case of `CCC[C@@H]1C[C@@]1(CCC)C(NC(=O)c1ccc(-c2ccccc2)cc1)c1cccc(Cl)c1` (stereo partly drawn), the activation in assay [1] is -2.94%. For the same compound, the Potency entry in assay [2] was “inactive”.

Consider `COC(=O)C1(Cc2ccccc2)C=C2C(=C(C)C(=O)C2C)CN1` (stereo not drawn), for which the activation in assay [1] was 7.11%. For the same compound, in assay [2], the Potency entry is “inactive”.

For `CCCS(=O)(=O)N1CCCC(C(=O)NCc2ccco2)C1` (stereo not drawn), the activation in assay [1] stood at 10.5%. Further, the Potency result in assay [2] is “inactive”.

Regarding `CC(C)N(CCNC(=O)c1ccc(-n2c(=O)c(=O)[nH]c3ccccc32)cc1)C(C)C`, in assay [1], the activation came to -3.64%. Further, the Potency entry in assay [2] was “inactive”.

`O=C(CSc1nc2c(cnn2-c2ccc(F)cc2)c(=O)[nH]1)N1CCCCCC1`: the activation in assay [1] was 1.57%. Further, the Potency entry in assay [2] was “inactive”.

For the compound `O=C(O)CCC(=O)N(Cc1cccs1)Cc1cccs1`, in assay [1], the activation is 4.58%. Moreover, the Potency entry in assay [2] was “inactive”.

With `COc1ccc(/C=C/NC(=O)c2ccc(OC)cc2)cc1`, the activation was -3.02% in assay [1] and -7.55% [at 11.4 µM] (inactive) in assay [2].

Consider `BrC1C(Br)C(Br)C(Br)C(Br)C1Br` (stereo not drawn), for which the activation in assay [1] is 2.31%. In addition, the Potency result in assay [2] was “inactive”.

Consider `Cc1occc1C(=O)N1CCCc2ccccc21`, for which the activation in assay [1] was determined as 23.6%. For the same compound, the Potency entry in assay [2] is “inactive”.

With `N[C@H](C(=O)O)c1ccc(C(=O)O)c(O)c1`, in assay [1], the activation is -2.63%. The Potency result in assay [2] was “inactive”.

For `CCOC(=O)[C@]1(C(/C=C/c2ccco2)NC(=O)OC)CCCC1=O` (stereo partly drawn), the activation is 0.322% in assay [1] and 14% [at 11.4 µM] (inactive) in assay [2].

With `O=C(CN(Cc1ccccc1)C(=O)c1ccc2c(c1)OCCO2)NCc1ccc2c(c1)OCO2`, the activation in assay [1] turned out to be 12.9%. Further, the Potency in assay [2] was 7.94 µM (active).

For the origin of these results see PubChem BioAssay AID926 (National Center for Advancing Translational Sciences (NCATS), 2007).
